Measurements taken from PubChem BioAssay (Tox21).
Several values for one entry are separate records, joined by “and”; a condition that tells them apart may be missing. Equal values may be shown once. Inconclusive results are not listed. Entries that show only a call come without a potency. Values without a mark were called inactive. Activity calls are given as the source filed them. Calls come from the whole dose curve; as a rule, active = well fitted cell-killing curve with a large enough effect in the repeat runs; inconclusive = weak or mixed curves, or effect the other way; inactive = no such curve, though single readings can be large or run the other way.
Potency is the fitted concentration of half-maximal effect.

Assay: qHTS assay to identify small molecule antagonists of the retinoid-related orphan receptor gamma (ROR-gamma) signaling pathway - cell viability counter screen (AID 1159520); note: nearly all actives have a fitted effect of over 50% in size
Conditions: Tet-on RORgamma CHO cells viability, ATP luminescence, 16 h; series mostly up to 92.4 µM
Text: U.S. Tox21 Program National Center for Advancing Translational Sciences [NCATS] NIH Chemical Genomics Center [NCGC] U.S. Environmental Protection Agency [EPA] National Institutes of Environmental Health Sciences [NIEHS] National Toxicology Program [NTP] U.S. Food and Drug Administration [FDA] Tox21 Assay Overview: Nuclear steroid hormone receptors are involved in many biological processes including inflammatory responses, cell proliferation, and apoptosis. Environmental factors or compounds disrupting these nuclear receptor pathways and gene expression may promote susceptibility to immunotoxicants and autoimmune diseases. One important group of these expression factors are the retinoid-related orphan receptors. To assess compounds that may interfere with the retinoid-related orphan receptor gamma (ROR-gamma) transcription factor, a cell-based luciferase assay was used. The CHO cell-based assay utilizes a TET-inducible ROR expression factor and ROR response element-LUC reporter gene. Reporter gene activity was induced using Doxycycline Hyclate and measured after 16 hr incubation. Tet-on ROR gamma CHO cells were used to screen against the Tox21 10K compound library for cytotoxicity by measuring the viability of the cells based on the quantitation of the ATP.
Tox21 Assay Protocol Summary: Tet-on ROR gamma CHO cells were dispensed at 1,000 cells in 4 uL of culture medium per well into white wall/solid bottom 1536-well plates using a Multidrop Combi (Thermo Scientific, Waltham, MA) dispenser. Following incubation at 37 C and 5% CO2 for 4 hr, 23 nL of compounds dissolved in DMSO, positive controls or DMSO only were transferred by a Pintool station (Kalypsys, San Diego, CA) and after 2 hr incubation at 37 C, one ul of 1 uM (final concentration) of Doxycycline Hyclate was added to all the wells by using a Flying Reagent Dispenser (FRD) (Aurora Discovery, San Diego, CA). After 16 hr incubation at 37 C and 5% CO2, 5 uL of CellTiter-Glo reagent (Promega Corporation, Madison, WI) was added to each assay plate using FRD. After 30 min incubation at room temperature, luminescence was quantified on a ViewLux plate reader (Perkin Elmer, Waltham, MA).
With OCC(F)(F)F the Potency was “inactive”. For Cc1c(C)c([N+](=O)[O-])c(C(C)(C)C)c([N+](=O)[O-])c1C, the Potency was “inactive”. In the case of C#C[C@]1(O)CC[C@H]2[C@@H]3[C@H](C)CC4=C(CCC(=O)C4)[C@H]3CC[C@@]21C, the Potency is reported as “inactive”. In the case of ClCCl, the Potency is reported as “inactive”. With OC[C@@H](O)[C@@H](O)CO the Potency was “inactive”. For C=Cc1ccccc1C=C, the Potency was “inactive”. With CCC(=O)OC(=O)CC the Potency was “inactive”. For COC(=O)c1ccccc1C, the Potency was “inactive”. For COc1cccc(OC)c1C(=O)O, the Potency was “inactive”. In the case of O=C(c1ccc(O)c(O)c1)c1ccc(O)cc1O, the Potency is reported as “inactive”. For COc1ccc2c(c1)c(CC(=O)OC/C=C(\C)CC/C=C(\C)CCC=C(C)C)c(C)n2C(=O)c1ccc(Cl)cc1, the Potency was “inactive”. In the case of CC(C)CCCCCOC(=O)CCS, the Potency is reported as “inactive”. For CC(C)(c1cc(Br)c(OCC(Br)CBr)c(Br)c1)c1cc(Br)c(OCC(Br)CBr)c(Br)c1 (stereo not given), the Potency was “inactive”. For COc1cccc2c1C(=O)c1c(O)c3c(c(O)c1C2=O)C[C@@](O)(C(C)=O)C[C@@H]3O[C@H]1C[C@H](N)[C@H](O)[C@H](C)O1, the Potency was 13.8 µM (active) and 15 µM (active). In the case of O=C(/C=C/c1ccc(O)c(O)c1)O[C@@H](C(=O)O)[C@@H](OC(=O)/C=C/c1ccc(O)c(O)c1)C(=O)O, the Potency is reported as “inactive”. In the case of O=C(O)c1ccc2cc(C(=O)O)ccc2c1, the Potency is reported as “inactive”. In the case of Cc1cc(-n2nc3ccc(Cl)cc3n2)c(O)c(C(C)(C)C)c1, the Potency is reported as “inactive”. In the case of COC(C)=O, the Potency is reported as “inactive”. For CCC(CC)(CC(=O)Nc1cccc(/C=C/c2nc(C3CCC3)cs2)c1)C(=O)O, the Potency was “inactive”. In the case of CC(C)(C)C1CCC(=O)CC1, the Potency is reported as “inactive”. For O=C(O)CCN(C1(C(=O)NO)CCCC1)S(=O)(=O)c1ccc(Oc2ccc(F)cc2)cc1, the Potency was “inactive”. For CCCCCCCC, the Potency was “inactive”. With CCCCCCCCCCCCCCCC[N+](C)(C)CC the Potency was 61.3 µM (active) and 23.7 µM (active). For CC(C(=O)O)c1ccc2c(c1)[nH]c1ccc(Cl)cc12 (stereo not given), the Potency was “inactive”. With OC/C=C/CO the Potency was “inactive”. With Cc1cc(=O)oc2cc(O)cc(O)c12 the Potency was “inactive”. In the case of CCc1ccc(Br)cc1, the Potency is reported as “inactive”. For O=C(O)c1cc(N=Nc2ccc([N+](=O)[O-])cc2)ccc1O, the Potency was “inactive”. With C=CCCC(=O)/C=C/C1C(C)=CCCC1(C)C (stereo not given) the Potency was “inactive”. For C=C(CC)C(=O)c1ccc(OCC(=O)O)c(Cl)c1Cl, the Potency was “inactive”. For CNc1ccc([N+](=O)[O-])cc1, the Potency was “inactive”. For CC(C)(C)c1ccc(C(O)CCCN2CCC(C(O)(c3ccccc3)c3ccccc3)CC2)cc1 (stereo not given), the Potency was 18.8 µM (active). With Nc1nc(-c2ccccc2)cs1 the Potency was “inactive”. In the case of COc1cc(C)ccc1O, the Potency is reported as “inactive”. In the case of Clc1nnc(Cl)c2ccccc12, the Potency is reported as “inactive”. In the case of CC(C)(C)NSc1nc2ccccc2s1, the Potency is reported as “inactive”. In the case of O=C1CCCCCCCCCCCCCCCO1, the Potency is reported as “inactive”. C[C@H]1NCc2cc(-c3ccc4c(=O)c(C(=O)O)cn(C5CC5)c4c3OC(F)F)ccc21 showed an activity, negative = cytotoxicity of -17.1% [at 19 µM]. C[C@@H](O)[C@H](N)C(=O)O showed an activity, negative = cytotoxicity of -0.243% [at 19 µM]. For CC[N+](CC)(CC)CCOc1ccc(/C=C/c2ccccc2)cc1, the Potency was “inactive”.
